Screening data: PubChem BioAssay, National Center for Advancing Translational Sciences (NCATS)
An excerpt weighted towards active compounds, which were near 6.5% of everything screened.
Vaccinia Venus: inhibitors of vaccinia virus (Venus reporter); Potency, µM (highest dose often 36.5 µM), for inactives: at the top dose activity change, negative = inhibition, most hits filed as inhibitors; Vaccinia virus Venus reporter expression, fluorescence; AID 720580; 330,000 compounds, 0.46% hits; calls by dose curve; tested in A549 cells; also: potency is read from the fitted curve at half-maximal effect; nearly all actives have a fitted effect of over 30% in size
Lassa entry inh: blocks Lassa virus binding to or entry into cells; Potency, µM (titrated, usually from 37.9 µM), without a hit: at the highest dose activity change, negative = inhibition, usual class: inhibitors; Lassa virus pseudotype entry inhibition, cell reporter; 300,000 compounds, 1.2% hits; AID 540256; calls by dose curve; tested in HEK293 cells; also: potency is read from the fitted curve at half-maximal effect; nearly all actives have a fitted effect of over 50% in size
HCMV inh: inhibitors of human cytomegalovirus. HFF cells, HCMV-luciferase reporter, 72 h; hits give low values. activity change, negative = inhibition, % at 57.5 µM. 410,000 compounds, 4.5% hits. AID 1259415; in the data active = activity change below about -60%; inconclusive = no clear call, values can overlap the other calls; inactive = above about -39%
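Luciferase read-out from HCMV-luciferase-infected HFFs (MOI 1 PFU/cell) 72 h post infection at 37C; compounds added after 16 h cell attachment; activity normalized between buffer-only basal and Salinomycin (10uM) inhibitor controls.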
Vaccinia mCherry: vaccinia inhibition (mCherry reporter); Potency, µM (highest dose often 36.5 µM), without a hit: top-dose activity change, negative = inhibition, actives largely listed as inhibitors; Vaccinia virus mCherry reporter infection, fluorescence; 310,000 compounds, 0.63% hits; calls by dose curve; tested in A549 cells; also: potency is read from the fitted curve at half-maximal effect; nearly all actives have a fitted effect of over 35% in size
MARV entry inh: Marburg virus entry inhibition. Marburg virus pseudotyped entry inhibition, cell reporter. Potency, µM (top dose mostly 37.8 µM), for inactives: at the top dose activity change, negative = inhibition, hits mostly inhibitors. 300,000 compounds, 1.8% hits. AID 540276; calls by dose curve; tested in HEK293 cells; also: potency is read from the fitted curve at half-maximal effect
FMDV antiviral: foot and mouth disease virus antiviral activity. AID 1159524. Potency, µM (highest dose often 57.9 µM), for the others: at the top dose activity change, negative = inhibition, usual class: inhibitors. FMDV antiviral cell-based qHTS. 410,000 compounds, 1.2% hits; calls by dose curve; tested in HEK293T cells; also: read-out not given here; potency is read from the fitted curve at half-maximal effect; nearly all actives have a fitted effect of over 45% in size
Starred values were filed as active, the others as inactive; i = inactive; ? = inconclusive; · = no result shown; ! = not confirmed by another sample; [ ] = dose if it differs, or a comment. % is scaled to controls: 0 for no effect and ±100 for the full control effect.

SMILES	Vaccinia Venus	Lassa entry inh	HCMV inh	Vaccinia mCherry	MARV entry inh	FMDV antiviral
COc1ccc(/C=N/NC(=O)c2nnn(-c3nonc3N)c2-c2cccs2)cc1OC	-25%	27%[46.1 µM]	0	i	-1%[46.1 µM]	?
O=C(Cc1cccs1)Nc1cccc(-c2nc3cc4ccccc4cc3[nH]2)c1	10µM*	?	-88*	?	?	-5%
CC(=O)Nc1ccc(NS(=O)(=O)c2cc([N+](=O)[O-])ccc2C)cc1	-8%	-1%	-71*	-13%	8%[46.1 µM]	13%
Fc1ccccc1COc1ccc(/C=N/NC(=S)NCc2ccccc2)cc1	·	?	-17	·	-4%	-10%
Cc1cnn(-c2cc(N/N=C/c3ccccc3Cl)ncn2)c1	-13%	3%	-18	-14%	9%	-12%
CSc1ccc(SC2CN(Cc3ccc(C)cc3)S(=O)(=O)C2)cc1 (stereo unspecified)	·	·	-12	·	·	·
O=C(Nc1ccc(C(F)(F)F)cc1)c1cccn(Cc2ccc3c(c2)OC(F)(F)O3)c1=O	·	-12%	-98*	·	?	?
Cc1cc(C)n(C[C@@H]2CC(=O)N(c3cc(Cl)cc(Cl)c3)C2=O)n1	·	·	·	·	4%	·
Cc1cccc(N=C2Sc3nc4c(C)c(C)ccc4cc3CN2CCN2CCOCC2)c1	?	23µM*	-7	-11%	16µM*	-29%
COc1cccc(NC(=S)N2CCN(S(=O)(=O)c3ccc(F)cc3)CC2)c1	-22%	22%[46.1 µM]	-63*	?	-3%[46.1 µM]	14%
Cc1ccc(-n2c(-c3ccco3)nc3c(cnn3-c3ccccc3C)c2=O)cc1	-9%	?	-61*!	-8%	-7%[46.1 µM]	?
CC(NC(=O)CCc1nnc(-c2ccc(-c3ccccc3)cc2)o1)c1nc2ccccc2[nH]1 (stereo unspecified)	-13%	?	-68*	-16%	?	?
COc1ccc2[nH]c3c(c2c1)CCN1C(=O)C(CC(=O)NC/C=C(\C)CCC=C(C)C)C[C@H](C(=O)N(C(C)C)C(C)C)[C@@]31C (stereo partly specified)	?	·	-103*	-20%	-6%	-9%
Cc1ccc(C)c(NC(=S)NCCSc2ccc(Cl)cc2)c1	-17%	-16%	-29	-5%	14%	3%
CSc1ccc(CN2C(=O)C(C)ON=C2c2ccccc2F)cc1 (stereo unspecified)	-4%	·	-98*	1%	·	-21%
COc1ccc(C2=CC(c3ccccc3F)n3ncc(C(=O)Nc4ccc(C)cc4)c3N2)cc1 (stereo unspecified)	-3%	-9%[46.1 µM]	-11	-13%	·	-18%
O=C(N/N=C/c1ccco1)c1cc(-c2ccccc2)nc2ccccc12	-20%	-15%[46.1 µM]	-39	?	-12%[46.1 µM]	-2%
Clc1ccc(/C=N/Nc2nnc(Cl)c3ccccc23)cc1	-9%	?	119	-13%	0%	·
CC(C)(C)c1ccc(OCC(=O)N/N=C/c2ccc(N3CCOCC3)cc2)cc1	-23%	0.092µM*	-17	-4%	-23%	0%
COc1cc2c(c(OC)c1OC)-c1ccc(O)c(=O)cc1[C@@H](NC(C)=O)CC2	-17%	·	-37	-21%	·	-17%
c1ccc(N=Nc2ccccc2)cc1	-12%	·	·	-13%	·	13%
S=C(Nc1ccc(Oc2ccccc2)cc1)N1CCOCC1	-15%	-19%	-26	i	-2%	34%
O=C(CCl)NCCCCCCCCCNC(=O)CCl	5.6µM*	?	-100*	14µM*	8.9µM*	-22%
Cc1ccc(N(C(=O)CCC(=O)Nc2nccs2)C(C(=O)NC(C)(C)C)c2ccc(O)cc2)cc1 (stereo unspecified)	-7%	-15%[46.1 µM]	?	i	8.9µM*	-17%
COc1ccc(CCN(C)c2ncnc3sccc23)cc1OC	·	·	?	·	·	28µM*
SMILES	Vaccinia Venus	Lassa entry inh	HCMV inh	Vaccinia mCherry	MARV entry inh	FMDV antiviral
C=C1N(S(=O)(=O)C(F)(F)F)CCC12CN(Cc1ccccc1)c1ccccc12 (stereo unspecified)	·	·	4	·	·	·
Cc1cccc(NC(=O)C2(C)CC3c4ccccc4C2c2ccccc23)c1C (stereo unspecified)	-32%	?	?	-22%	?	-29%
CCOC(=O)C(=Cc1cc(=O)c(OC)co1)C(=O)OCC	·	?	-84*	·	?	8.9µM*
Cc1nnc(SCC(=O)N2CCCC(C(=O)c3ccc(Cl)cc3)C2)o1 (stereo unspecified)	-4%	36%	36	1%	-19%[46.1 µM]	-12%
CCOC(=O)Cn1cnc2c(nnn2-c2ccc(C)cc2)c1=O	·	22%	-74*	·	0%	0%
COc1ccc(Cl)cc1NC(=O)COc1cccc(-n2cnnn2)c1	·	4%	?	·	4%	-20%
COc1ccc(/C=N/NC(=O)c2ccn[nH]2)cc1COc1ccc([N+](=O)[O-])c(C)c1	-15%	?	?	i	-16%	-24%
Cc1ccc(C)n1Cc1ccccc1Cl	-11%	15%[46.1 µM]	-12	-2%	27%[46.1 µM]	-21%
O=P(c1ccccc1)(c1ccccc1)c1nc(-c2ccc(Cl)cc2)oc1N1CCOCC1	·	-29%	-88*	·	?	-24%
Cc1ccc(-c2cc(C(=O)NCCCN3CCCC3)c3ccccc3n2)cc1C	-21%	?	-23	i	11µM*	-15%
CC1(C)CC(=O)c2cc(C(=O)Nc3ccc(Br)cc3)c(=O)n(-c3ccc(Cl)cc3)c2C1	-19%	-3%[46.1 µM]	-19	-13%	?	-3%
CCCCN(CCCC)CCCNC(=O)c1cc(-c2ccc(Cl)s2)nc2ccccc12	-24%	16%[46.1 µM]	-21	?	?	-22%
Cc1ccc(SCC(=O)Nc2cccc(-c3nnc(-c4ccco4)o3)c2)cc1	?	-7%	-99*	·	-23%	-5%
CCc1cccc(NC(=O)Nc2ccc(Oc3ccc4nc(NC(=O)OC)[nH]c4c3)cc2)c1	·	13µM*	·	·	·	·
COc1ccccc1-c1cc2c(c(OC)c1)OCCN(C(=O)Cn1nc(-c3ccccc3)c3ccccc3c1=O)C2	-5%	·	·	i	·	-9%
CC(=O)Nc1ccc(N2CCN(c3ccc(C(F)(F)F)cn3)CC2)nc1	-12%	-8%[46.1 µM]	-33	?	?	-9%
COc1ccc(C(=O)NC2CCCCCC2)cc1S(=O)(=O)N1CCCC1	-13%	20%	-63*	-2%	27%[46.1 µM]	47%
Cc1nc2ccc(NC(=O)CCS(=O)(=O)c3ccc(Cl)cc3)cc2s1	-24%	-22%	?	?	?	?
Cc1ccc(CNC(=O)c2ccc(Cn3c(=O)c4ccccc4n(CC(=O)Nc4c(C)cc(C)cc4C)c3=O)cc2)cc1	?	-5%[46.1 µM]	-33	?	14%[46.1 µM]	-23%
O=C(NCCCN1CCCC1)c1cc2c(Cl)nc3ccccc3c2s1	?	?	-35	i	10µM*	-2%
CN1CCN(S(=O)(=O)c2ccc(NC(=O)C(C)(C)C)cc2)CC1	·	12%	-108*	·	26%	8%
CC(C)(C)n1nnnc1C(c1ccccc1)N1CCN(C/C=C/c2ccccc2)CC1 (stereo unspecified)	-5%	·	8	i	·	-6%
CN(Cc1ccccc1)C(=O)c1[nH]cnc1C(=O)NCc1ccc(CNC(=O)OC(C)(C)C)cc1	-16%	·	-1	-7%	·	?
